# Source: PubChem BioAssay
# D1 mod – D1 dopamine receptor (human) allosteric modulation. AID 641. 58,000 tested, 5.9% active. B-score at 10 µM. HEK293 D1, CRE-luciferase, dopamine EC30 potentiation; actives deviate in either direction. P21728;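 active = luminescence count or its row- and column-corrected plate score outside the 99.7% band of the plate's sample wells, on either side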
# DAT uptake mod – modulates human dopamine transporter uptake under cocaine | Q01959 | LLC-PK1 hDAT cells, [14C]-dopamine uptake with cocaine IC80; actives deviate in either direction | B-score at 10 µM | 110,000 tested, 1.3% active;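 active = Z score or B-score, a plate-position-corrected score, falls beyond the plate's 99.7% confidence bounds, in either direction; inactive = both scores lie inside the 99.7% bounds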;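 note: scored against the spread of the other compound wells on the same plate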
# Target sequence (Q01959 whole entry, looked up): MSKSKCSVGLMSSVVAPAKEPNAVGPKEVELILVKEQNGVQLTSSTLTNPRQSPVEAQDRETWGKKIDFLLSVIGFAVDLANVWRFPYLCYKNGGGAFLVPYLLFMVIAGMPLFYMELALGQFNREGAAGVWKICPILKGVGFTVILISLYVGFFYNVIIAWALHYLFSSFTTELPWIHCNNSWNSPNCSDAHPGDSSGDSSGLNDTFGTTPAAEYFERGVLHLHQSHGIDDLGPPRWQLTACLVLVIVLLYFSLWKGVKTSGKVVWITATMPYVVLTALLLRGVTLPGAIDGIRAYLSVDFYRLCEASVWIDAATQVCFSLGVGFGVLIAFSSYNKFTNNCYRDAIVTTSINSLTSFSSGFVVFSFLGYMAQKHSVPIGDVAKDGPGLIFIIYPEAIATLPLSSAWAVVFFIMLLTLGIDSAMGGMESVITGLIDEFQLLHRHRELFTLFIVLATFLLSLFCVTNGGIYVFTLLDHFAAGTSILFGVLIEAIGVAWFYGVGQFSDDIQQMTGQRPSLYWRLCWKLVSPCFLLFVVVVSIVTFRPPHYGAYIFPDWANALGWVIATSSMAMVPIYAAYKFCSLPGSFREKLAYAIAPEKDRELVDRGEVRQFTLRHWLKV
# BAP1 block – human BAP1 deubiquitinase inhibition. Q92560. calls only at 20 µM. recombinant BAP1, Ub-AMC hydrolysis fluorescence kinetic; hits give low values. AID 436. 72,000 tested, 0.48% active;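 active = activity remaining at or below 50% of control, provided the compound also passes the data quality filters; inactive = the rest, including low values that fail the filters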;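 note: 100% = DMSO wells rate and 0% = substrate alone blank rate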
# Numbers without * were called inactive; i = inactive; / = no result given. Many of the other results were omitted from the sample, so hits are more common in it than they were.
SMILES,D1 mod,DAT uptake mod,BAP1 block
c1ccc(Nc2nc(-c3cccnc3)cs2)nc1,0.841,0.109,i
CCCn1c(SCC(=O)N2CCN(c3ccc(OC)cc3)CC2)nc2c1c(=O)n(C)c(=O)n2C,-5.18*,-0.685,i
CCOC(=O)c1sc(NC(=O)c2ccccc2)cc1C,/,-0.286,/
COc1ccc(C2C(C(=O)N3CCN(c4ccccn4)CC3)CC(=O)N2c2ccc(OC)cc2)cc1 (stereo not drawn),-3.08*,0.0802,/
CCC(NC(=O)NCc1ccc2c(c1)OCO2)(C(F)(F)F)C(F)(F)F,-0.039,-3.4*,i
Cc1ncsc1C(=O)Nc1nc2c(s1)CCCC2,-1.52,0.616,i
O=C(Nc1ccc(Br)c(C(F)(F)F)c1)c1ccc(F)cc1,/,/,i
Cc1c(Cl)c([N+](=O)[O-])nn1CC(=O)Nc1cc(Oc2ccccc2)cc(Oc2cccnc2)c1,/,/,i
Cc1ccccc1Cn1c2ccccc2c2cnn(CC(=O)N3CCN(c4ccccc4)CC3)c(=O)c21,/,1.16,/
Cc1cc(C(=O)NCCC2=CCCCC2)c(C)o1,-6.61*,0.171,i
O=C(NCc1ccccc1)c1nc2c(nnn2Cc2cccc(Cl)c2)c(=O)[nH]1,/,-0.125,/
COc1ccc(/C=C2\CCc3ccccc3C2=O)cc1Cn1nc(C)cc1C,/,4.9*,/
CC(=O)c1c(C)[nH]c(C(=O)NCCc2ccccc2)c1C,-3.46*,-0.126,i
NC1=NC[C@H](Cc2ccc(O)cc2)N1CCCCC1CCCCC1,/,-4.05*,/
CCOC(=O)c1cc(=O)n2nc(-c3ccc(C)cc3)nc2s1,-1.13,-8.44*,/
CC(c1ccccc1)C1C(C#N)=C(N)OC2=C1C(=O)CC(C)(C)C2 (stereo not drawn),0.635,2.76*,i
O=c1cc(-c2ccccc2Cl)oc2c(NS(=O)(=O)c3cc(Cl)cc(Cl)c3O)ccc(O)c12,/,-6.33*,/
C=CCC(NCc1ccco1)c1ccc(OC)cc1OC (stereo not drawn),0.101,1.44,i
O=C(CSc1nnc(-c2ccc(Cl)s2)o1)N1CCCc2ccccc21,-2.65*,1.32,i
Cc1cccc(NC(=O)Nc2ccc(C#N)cc2)n1,-5.19*,-0.241,i
CC12CCC(C(=O)N3CCCC3)(CC1=O)C2(C)C (stereo not drawn),/,/,i
CCOc1ccc(N2C(=O)CC(N3CCC(NC(=O)Nc4ccccc4)CC3)C2=O)cc1 (stereo not drawn),-0.0631,-2*,i
COC(=O)C1=C(NC(=O)c2ccc(OC)cc2OC)CCS1,/,/,i
Cn1c(CN2CCCCC2)c(C#N)c2ccccc21,-2.19*,0.925,i
COc1ccccc1-c1nc(-c2ccc(C)nc2OC)no1,0.0213,1.52,i
SMILES,D1 mod,DAT uptake mod,BAP1 block
CCOC(=O)c1c(NC(=O)COc2ccccc2C)sc(C(C)=O)c1C,/,/,i
Cc1cc(OCC(=O)Nc2ccccc2)ccc1Br,/,/,i
CCCOc1ccc(C2Oc3ccccc3C3CC(c4ccccc4)=NN32)cc1 (stereo not drawn),/,/,i
O=C(Cn1ncc2c3ccccc3n(Cc3ccc(F)cc3)c2c1=O)N1CCN(c2ncccn2)CC1,/,2.79*,/
CCC(=O)Nc1ccc2nc(SCc3c(C)cc(C)c(C(C)=O)c3C)sc2c1,/,/,i
Cc1ccc2[nH]c(=O)c(C(c3nnnn3CC3CCCO3)N3CCOCC3)cc2c1 (stereo not drawn),-0.423,-0.097,/
CCN(CC)C(=O)C1CCN(S(=O)(=O)c2ccc3oc4ccccc4c3c2)CC1,-1.68,2.26*,i
COc1ccc(S(=O)(=O)Nc2ccccc2C(F)(F)F)cc1,0.42,0.501,i
O=C1OC2c3ccccc3C(=O)N2c2ccccc21 (stereo not drawn),/,/,i
Cc1nc2ccc(Cl)cc2c(-c2ccccc2)c1C1=NN(C(=O)CCC(=O)O)C(c2cccc(Br)c2)C1 (stereo not drawn),/,/,i
O=C(Nc1nccs1)c1cc2c(s1)CCCCC2,/,4.31*,/
O=C(Nc1nc2c(cc3c4c(cccc42)CC3)s1)c1ccc(S(=O)(=O)N2CCc3ccccc32)cc1,/,/,i
Nc1ccc(S(=O)(=O)N2CCCc3ccccc32)cc1,-0.357,2.27*,i
COC(=O)c1sccc1NC(=O)c1cc(-c2ccccc2Cl)nc2ccccc12,/,/,i
CCOc1cc(C)c(S(=O)(=O)Nc2ccc(Cl)cn2)cc1C,0.261,-0.0707,i
Cc1ccc(C)c(NC(=O)C(C)(C)C)c1,/,/,i
COc1ccc(C2=NOC(C(=O)N3CCCCCC3)C2)cc1OC (stereo not drawn),0.418,0.851,i
Cc1c(C(c2cccc(I)c2)c2c(C)n(C)n(-c3ccccc3)c2=O)c(=O)n(-c2ccccc2)n1C,/,/,i
O=C(/C=C\Nc1cccc(F)c1)c1ccc2c(c1)OCO2,-6.87*,1.69,i
c1ccc(-c2nc(NCCCn3ccnc3)c3oc4ccccc4c3n2)cc1,/,3.52*,/
CCn1c(-c2cccc(Br)c2)n[nH]c1=S,0.101,1.02,i
CCC(=O)Nc1ccc(S(=O)(=O)N2CCCCC2)cc1OC,/,1.07,/
Cc1c(C(=O)NCCc2ccccc2)oc2ccc(S(=O)(=O)N3CCC4(CC3)OCCO4)cc12,/,0.556,/
COC(=O)C1=C(C(=O)OC)[C@@H]2N(C)c3ccc(OC)cc3[C@@]23C[C@@H](C(=O)OC)N(C(=O)c2ccc(Br)cc2)C3=N1,/,-0.0262,/
O=C(Nc1ccc2c(c1)OCO2)c1cnn2c(C(F)(F)F)cc(-c3ccco3)nc12,-0.947,-0.195,i
SMILES,D1 mod,DAT uptake mod,BAP1 block
Cc1ccsc1C(=O)OCC(=O)NCc1ccc2c(c1)OCO2,-0.405,-0.732,i
CCCCOCC(O)CN1CCOCC1 (stereo not drawn),/,/,i
CC1=C(C(=O)OCc2ccccc2)C(c2ccccc2-c2ccccc2)NC(=O)N1CCCCCC(=O)O (stereo not drawn),/,2.77*,/
O=C(c1cnn2c(C(F)(F)F)cc(-c3ccco3)nc12)N1CCCc2ccccc21,0.234,1.95*,i
CC(=O)N1CCc2cc(NC(=O)c3ccc(C)cc3)ccc21,-2.59*,-0.926,i
C=CCNc1nc2c(c(=O)[nH]c(=O)n2C)n1C,/,/,i
COCCOC(=O)C1=C(C)NC2=C(C(=O)CCC2)C1c1ccc(Br)cc1 (stereo not drawn),/,/,i
O=C(Nc1ccccc1N1CCOCC1)c1cnccn1,/,-0.276,/
CC1=C(C(=O)OCCOC(C)C)C(c2cccc(Cl)c2)NC(=O)N1 (stereo not drawn),/,/,i
Cc1c(C(=O)Nc2ccc(Cl)cc2)c2ccccn2c1C(=O)c1ccc([N+](=O)[O-])cc1,/,0.343,/
O=C(Nc1nnc(C2CC2)s1)c1ccc(S(=O)(=O)c2ccccc2)cc1,/,0.92,/
COCCn1c(NCc2ccc(C)cc2)nc2c1c(=O)[nH]c(=O)n2C,-3.34*,-0.457,i
CCNc1nc(NCC)nc(Nn2cnnc2)n1,1.38,-0.202,i
CCc1ccccc1S(=O)(=O)Cc1ccc(C(=O)N2CCN(c3ccccc3OC)CC2)o1,-2.43*,1.79,i
Cn1c(Cl)cnc1-c1cc(=O)c2cc(Cl)ccc2o1,/,/,i
CCCn1nc2cc(C(=O)NCc3ccc(C)cc3)ccc2c1OCC,/,0.83,/
COc1cc(C(=O)OCn2nnc3ccccc3c2=O)cc(OC)c1OC,1.02,1.79,i
COc1ccccc1Nc1nc(-c2sc(NC(=O)CC(C)C)nc2C)cs1,/,2.73*,/
COc1cc(C2=NOC(C(=O)Nc3ccc(C(C)=O)cc3)C2)cc(OC)c1OC (stereo not drawn),1.49,-0.178,i
O=C(Nc1ccccc1F)c1ccc(S(=O)(=O)N2CCCc3ccccc32)cc1,/,/,i
COc1ccc2nc(NC(=O)C3CCCCC3)sc2c1,/,/,i
